In PubChem BioAssay one finds inhibition data, which are given here for 40 compounds.

Activity calls are given as the source filed them. No rule for the calls is given here.

Pantothenate synthetase (Mycobacterium tuberculosis (strain ATCC 25618 / H37Rv)), sequence (P9WIL5 whole entry, looked up): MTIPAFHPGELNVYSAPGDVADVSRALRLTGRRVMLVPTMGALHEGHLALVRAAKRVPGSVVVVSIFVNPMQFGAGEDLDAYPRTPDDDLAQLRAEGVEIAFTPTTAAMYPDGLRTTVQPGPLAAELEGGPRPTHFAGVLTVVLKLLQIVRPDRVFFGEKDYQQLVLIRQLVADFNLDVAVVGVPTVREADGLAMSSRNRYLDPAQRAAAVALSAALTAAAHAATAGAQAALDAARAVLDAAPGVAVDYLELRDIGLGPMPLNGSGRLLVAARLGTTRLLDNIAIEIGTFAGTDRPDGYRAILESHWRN

This test has as its target Pantothenate synthetase (Mycobacterium tuberculosis (strain ATCC 25618 / H37Rv)) (UniProt P9WIL5). Kind of test: Recombinant Mtb pantothenate synthetase (PanC) inhibitors, coupled enzyme, confirmatory (AID 375).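 Also: 0% = full reaction with vehicle and 100% = no enzyme background.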 The note with it: coupled enzyme assay; at 10 µM, stronger effect = higher value.
The inhibition is the percentage by which the read-out fell short of the control. Turning to `CCCCn1c(SCC(=O)OCC)nc2c1c(=O)[nH]c(=O)n2C`, the inhibition is 2% (inactive).

`CC(C)CCNC(=O)NC(=O)CSc1nnc(-c2ccccc2Br)o1`: the inhibition was 1% (inactive).

As to `O=C1CN=C(Nc2cccc(C(F)(F)F)c2)N1C1CCCC1`, the inhibition was 0% (inactive).

Take `CC(C)CCn1c(SCC#N)nc2c(sc3ccccc32)c1=O`: the inhibition was 2% (inactive). Under `CCOc1ccc(-c2nnc(N(CC)C(=O)C3CCC3)s2)cc1` stands 11% (inactive); under `O=C(CSc1n[nH]c(=O)[nH]c1=O)c1ccccc1`, 0% (inactive). The result for `O=C(Nc1ccc(F)cc1)c1cccc2c1C(=O)N(Cc1ccccn1)C2` reads 0% (inactive).

`Cc1nc(SCC(=O)Nc2cc(C)on2)c2c3c(sc2n1)CCCC3`: the inhibition is 4% (inactive). Take `C=C(C)CSc1nnc2[nH]c(=O)cc(N)n12`: the inhibition is 0% (inactive).

On to `CCNC(=O)COc1ccc(Br)cc1Cl`, for which the inhibition was 4% (inactive). The result for `CCOC(=O)Cn1c(S(=O)(=O)Cc2ccccc2)nc2ccccc21` reads 0% (inactive). Turning to `Cc1cccc2cc(C(c3nnnn3C(C)(C)C)N3CCN(C(=O)c4ccco4)CC3)c(=O)[nH]c12` (stereo not given), the inhibition is 6% (inactive). Under `CCCc1cc(C(N)=O)c(NC(=O)c2ccco2)s1` stands 0% (inactive); under `COc1cccc(OC)c1C(=O)N1CCN(S(=O)(=O)c2ccccc2)CC1`, 0% (inactive); under `N#Cc1cc2sc3nnc(-c4ccncc4)n3c2cc1C#N`, 0% (inactive). Under `CC(C)(C)n1ncc2c(=O)n(CC(=O)NCCc3ccccc3)cnc21` stands 4% (inactive). The result for `CCn1c(SCc2nc(-c3cccs3)no2)nnc1-c1c[nH]c2ccccc12` reads 0% (inactive); that for `C=CCSC1=C(C#N)C(c2ccccc2OCC)CC(=O)N1` (stereo not given), 0% (inactive). Consider `CC1(C)NC(=O)N(CNc2cc(Cl)ccc2Cl)C1=O`, for which the inhibition was 0% (inactive).

Take `CCOc1ccc(S(=O)(=O)N2CCN(c3ccc(C)cc3C)CC2)cc1`: the inhibition was 0% (inactive). `Cc1cccc(N2C(=O)CC(N3CCN(Cc4ccc(Cl)cc4)CC3)C2=O)c1` (stereo not given): the inhibition is 0% (inactive). Consider `CCSC1=C(C#N)C(c2cccc(OC)c2)CC(=O)N1` (stereo not given), for which the inhibition is 6% (inactive). Under `Brc1ccc(-c2nnc3sc(CN4CCC5(CC4)OCCO5)cn23)cc1` stands 0% (inactive); under `Cc1ccc(N(C(=O)C2CCC(=O)N2)C2(C(=O)NC3CCCCC3)CCCCC2)cc1` (stereo not given), 2% (inactive); under `O=C(NC1(C(F)(F)F)C(=O)Nc2c1c(=O)[nH]c(=O)n2Cc1ccco1)C1CCCCC1` (stereo not given), 0% (inactive). With `Cc1ccc(C)c(OCC(O)CN2C(C)CCCC2C)c1` (stereo not given), the inhibition is 0% (inactive). The result for `CCOC(=O)c1c(C)[nH]c(C)c1C(=O)COC(=O)CNC(=O)c1ccc(OCC)cc1` reads 0% (inactive); that for `C=CCSC1=C(C#N)C(c2ccccc2)CC(=O)N1` (stereo not given), 0% (inactive).

As to `CC1=C(C(=O)OC2CCCCCC2)C(c2ccc(C)o2)C2=C(CCCC2=O)N1` (stereo not given), the inhibition was 0% (inactive).

As to `CCOC(=O)CSc1nc2c(c(-c3ccc(C)o3)c1C#N)CCCC2`, the inhibition was 0% (inactive). Under `CCC(C)(C(=O)NC1CCCCC1)N(Cc1ccco1)C(=O)c1ccc2c(c1)OCO2` (stereo not given) stands 0% (inactive); under `CCOC(=O)c1cc(-c2nnc(-c3ccc(Oc4ccccc4)cc3)o2)c(C)nc1C`, 0% (inactive). For the compound `Cn1c(=O)c2c(nc(SCCCO)n2Cc2ccccc2Cl)n(C)c1=O`, the inhibition is 3% (inactive). The result for `O=C1CC(c2ccccc2)NC(=O)N1` (stereo not given) reads 0% (inactive); that for `COc1ccccc1Oc1ccc(S(=O)(=O)N2CCOCC2)cc1S(=O)(=O)N1CCOCC1`, 0% (inactive). Under `Cc1ccc(C(=O)CSc2nnc(-c3cccnc3)n2N)cc1` stands 5% (inactive); under `CC(=O)c1cccc(NC(=O)N2C3CCC2CC(O)(c2cccnc2)C3)c1` (stereo not given), 0% (inactive); under `CCC(C)NC(=O)C1c2cc(OC)c(OC)cc2C(=O)N(C)C1c1ccc(OC)cc1` (stereo not given), 0% (inactive). On to `COC(=O)Nc1ccc(S(=O)(=O)N2CCN(c3ccc(F)cc3)CC2)cc1`, for which the inhibition was 0% (inactive). Under `O=C(COC(=O)c1ccc(Br)o1)Nc1ccc(S(=O)(=O)N2CCCC2)cc1` stands 5% (inactive).
